Data published in PubChem BioAssay (NCI).
About 79,000 compounds went through this panel and 15% of them were active in at least one assay; those are over-represented in the sample as a whole. Rule as the data show it: active = growth inhibition above about 70%; inactive = the rest.

Assays:
[1] = NCI Yeast Anticancer Drug Screen. Data for the rad50 strain (AID 155);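 also: 0% = growth of vehicle-only cultures of the same strain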; conditions: S. cerevisiae rad50 strain growth inhibition; at 50.0 µM; hits give high values
In short: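 Compounds were tested on a yeast strain with an engineered DNA damage repair alteration; the reported value is growth inhibition normalised to vehicle treatment.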

[2] = NCI Yeast Anticancer Drug Screen. Data for the mec2-1 strain (AID 157); conditions: S. cerevisiae mec2-1 strain, at 50.0 µM, hits give high values
In short: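 Yeast mec2-1 mutant treated with compound. Readout: growth inhibition vs vehicle controls.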

[3] = NCI Yeast Anticancer Drug Screen. Data for the sgs1 mgt1 strain (AID 161);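 also: 0% = growth of cultures given vehicle only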; conditions: S. cerevisiae sgs1 mgt1 strain, at 50.0 µM, hits give high values
In short: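 Read-out: growth inhibition vs vehicle controls. Cells: mutant yeast strain deficient in DNA damage repair.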

[4] = NCI Yeast Anticancer Drug Screen. Data for the cln2 rad14 strain (AID 165);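 also: 0% = growth equal to vehicle treated cultures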; conditions: S. cerevisiae cln2 rad14 strain, at 50.0 µM, hits give high values
In short: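 cln2 rad14 yeast strain; compound exposure; growth inhibition read vs vehicle controls.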

[5] = NCI Yeast Anticancer Drug Screen. Data for the bub3 strain (AID 167); conditions: S. cerevisiae bub3 mutant strain, at 50.0 µM, hits give high values
In short: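 Growth of a checkpoint-deficient yeast mutant is measured after compound exposure. Values represent inhibition relative to vehicle.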

[6] = NCI Yeast Anticancer Drug Screen. Data for the mlh1 rad18 strain (AID 175); conditions: S. cerevisiae mlh1 rad18 strain growth inhibition; at 50.0 µM; hits give high values
In short: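 Yeast w/ defined DNA-repair lesions; compound exposure; growth vs vehicle controls → % inhibition.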

Measured: growth inhibition

N#C/C(=C\c1ccco1)C(=O)c1ccco1
inactive: [1] 19.4% | [2] 15.1% | [3] 28.2% | [4] 13.8% | [5] 38.7% | [6] 34.6%

CC(=O)OCN(C)N=Nc1ccc([N+](=O)[O-])cc1
inactive: [1] 28% | [2] 10.5% | [3] 25.8% | [4] 6.15% | [5] 10.6% | [6] 22.6%

Cc1cnc2cccc(C)c2c1Cl
inactive: [1] -29.5% | [2] 0.05% | [3] 10.3% | [4] -16.4% | [5] 8.3% | [6] -3.3%

COc1ccc(/C=C2\N=C(c3cc(OC)c(OC)c(OC)c3)OC2=O)cc1OC
inactive: [1] 7.1% | [2] 10.9% | [3] 8.5% | [4] 29.9% | [5] -1.85% | [6] 25.1%

NC(=O)c1ccccc1OCC(=O)O
inactive: [1] 6.65% | [2] -1.2% | [3] 4.2% | [4] 15.8% | [5] -6.45% | [6] 19.1%

COc1ccc2c(c1)C(=O)[C@]1(C)C3(C)OC(=O)C(c4ccccc43)[C@]21C (stereo not given in full)
inactive: [1] 2.6% | [2] -8.6% | [3] -13.8% | [4] 9.3% | [5] -17.6% | [6] 12.6%

COc1cc2cc3c4cc(OC)c(OC)cc4cc[n+]3c(CCC(=O)O)c2cc1OC (tested in a mixture with another compound)
inactive: [1] 10.4% | [2] -2.75% | [3] -8.25% | [4] -4% | [5] 9.35% | [6] -0.1%

Cc1ccnc(=O)[nH]1
inactive: [1] -2.45% | [2] -0.2% | [3] 11.8% | [4] 8.45% | [5] 1.75% | [6] 29.9%

CCOc1ccc(C2=NN(CC)C(=O)C(C3C(=O)N(c4ccccc4)N=C3C)C2)cc1 (stereo not given)
inactive: [1] 4.8% | [2] -7.3% | [3] -0.35% | [4] -30.9% | [5] -22.3% | [6] -10.2%

COC(=O)/C(=N\N)C(C(=O)C(=O)Nc1nc(=S)[nH][nH]1)c1nc2ccc([N+](=O)[O-])cc2[nH]c1=O (stereo not given)
inactive: [1] 2.3% | [2] -7.65% | [3] 10.1% | [4] 11.7% | [5] 29% | [6] 22.6%

O=C1CCCC/C1=C/c1ccccc1
inactive: [1] 6% | [2] 18.9% | [3] -3.3% | [4] -19.1% | [5] -11.9% | [6] 8.05%

CCCCOC(=O)C1CSSCC(NC(C)=O)C(=O)N1 (stereo not given)
inactive: [1] -2.05% | [2] -7.35% | [3] 1.5% | [4] -16.5% | [5] -7.2% | [6] -6.95%

CN(C)Cc1[nH]c(=O)[nH]c(=O)c1O
inactive: [1] -9.05% | [2] -8.75% | [3] -11.9% | [4] -38.8% | [5] -21.5% | [6] -45.3%

CCCCCCCCNC(=O)/C(=C\c1ccc(/C=C(/NC(=O)c2ccccc2)C(=O)NCCCCCCCC)cc1)NC(=O)c1ccccc1
inactive: [1] -14% | [2] -23.4% | [3] -20.4% | [4] 11.7% | [5] -17.9% | [6] -4%

Cc1cc(C)nc(NS(=O)(=O)c2ccc(NC(=O)c3cccc4c(Nc5ccc(S(=O)(=O)N=C(N)N)cc5)c5ccc(Cl)cc5nc34)cc2)n1
inactive: [1] 16.4% | [2] 23.3% | [3] 27.2% | [4] 24.4% | [5] 13% | [6] 32.8%

O=C1CC(c2ccc(Cl)cc2)C(=O)O1 (stereo not given)
inactive: [1] -10.5% | [2] 12% | [3] 1.6% | [4] 3.2% | [5] -23.4% | [6] -15.1%

COc1ccccc1NC(=O)C(C#N)=C(SC)SC
inactive: [1] 2.05% | [2] -14.2% | [3] 0.1% | [4] 18.6% | [5] -22.4% | [6] -13.7%

CCc1cccc(C)c1N1C(=O)C(=O)C(c2nc3ccccc3o2)C(=O)C1=O
inactive: [1] 33.8% | [2] 17.9% | [3] 19.7% | [4] 16% | [5] -4.55% | [6] 34.5%

CCOC(=O)C(C(O)c1ccc([N+](=O)[O-])cc1)P(=O)(OCC)OCC (stereo not given)
inactive: [1] 24.3% | [2] -16.4% | [3] -4.7% | [4] 5.25% | [5] -10.9% | [6] -20.2%

COc1ccc(NC(=O)NNS(=O)(=O)c2ccc(C)cc2)cc1
inactive: [1] 10.1% | [2] 6.15% | [3] 6.6% | [4] 4.9% | [5] 13.9% | [6] -36.9%
